From PubChem BioAssay AID1851 (National Center for Advancing Translational Sciences (NCATS), 2009)
Several values for one entry are separate records, joined by “and”; a condition that tells them apart may be missing. Equal entries are not always repeated. The campaign covered roughly 16,000 compounds. About 4,000 (25%) were called active. About 26% were inconclusive and are not listed. The list is a sample of the results. Unmarked numbers belong to inactive results. Calls follow the shape of the dose curve; as a rule, active = well fitted curve in the direction sought with a large enough effect; inconclusive = small, poorly fitted or top-dose-only effect, or effect the other way; inactive = no such curve, though single readings can be large or run the other way.

target: Cytochrome P450 2C9 (Homo sapiens) (UniProt P11712); experiment: Cytochrome panel assay with activity outcomes; settings: recombinant CYP, pro-luciferin dealkylation, luminescence, p450-cyp2c9; series mostly up to 57.1 µM; activity, negative = inhibition: at the top concentration
% is scaled to controls: 0 for no effect and ±100 for the full control effect.

Sequence of Cytochrome P450 2C9 (Homo sapiens) (P11712 whole entry, looked up): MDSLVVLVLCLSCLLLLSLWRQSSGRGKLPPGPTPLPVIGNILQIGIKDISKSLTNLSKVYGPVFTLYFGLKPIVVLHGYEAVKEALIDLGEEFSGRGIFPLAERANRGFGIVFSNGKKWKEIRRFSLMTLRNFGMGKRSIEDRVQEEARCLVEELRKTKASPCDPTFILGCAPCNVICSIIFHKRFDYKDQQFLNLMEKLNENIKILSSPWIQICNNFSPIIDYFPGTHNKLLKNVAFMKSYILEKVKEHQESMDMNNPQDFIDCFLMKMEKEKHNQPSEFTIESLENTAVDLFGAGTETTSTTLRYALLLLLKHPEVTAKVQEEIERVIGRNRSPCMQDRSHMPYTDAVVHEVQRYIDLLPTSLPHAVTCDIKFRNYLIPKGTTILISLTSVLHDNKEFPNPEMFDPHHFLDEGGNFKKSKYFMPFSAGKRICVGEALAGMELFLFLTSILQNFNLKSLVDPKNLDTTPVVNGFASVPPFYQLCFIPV

Row | SMILES | activity, negative = inhibition | AC50
1 | Fc1cc(Br)ccc1NC(=S)NCCc1ccccc1 |  | 10 µM (active)
2 | COc1ccc(N(CC(=O)NCc2cccc(OC)c2)S(=O)(=O)c2c(C)noc2C)cc1 |  | 7.94 µM (active)
3 | CCOC(=O)C1CCCN(S(=O)(=O)c2ccccc2)C1 (configuration not stated) | 29.1% | 
4 | CCOc1ccc(-n2c(SCC(=O)Nc3ccc4c(c3)OCCO4)nc3c(c2=O)SCC3)cc1 |  | 2.82 µM (active)
5 | Cc1ccc(C(=O)/C=C/c2c[nH]c3ccccc23)cc1 |  | 2.82 µM (active)
6 | O=C1Nc2ccccc2C(O)(C(=O)NCc2ccc3c(c2)OCO3)N1c1ccc(Cl)c(Cl)c1 (configuration not stated) | -27.3% | 
7 | O=C(Nc1ccccc1)N1CCCC(c2nc(-c3ccc(F)cc3)no2)C1 (configuration not stated) |  | 14.1 µM (active)
8 | COc1ccc(C(C(=O)NCc2ccccc2)N(Cc2cccs2)C(=O)c2cnccn2)cc1 (configuration not stated) |  | 7.94 µM (active)
9 | Cc1cccc(NC(=S)Nc2ccc(Br)cc2)c1 |  | inactive
10 | Cc1nonc1NC(=O)OCCN1CCOC1=O | -14.1% | 
11 | CC(C)CNC(=O)O | -4.26% [at 11.4 µM] | 
12 | Cc1cnc(CNc2ccnc(-c3ccccc3C)n2)cn1 | 11.5% [at 2.29 µM] | 
13 | CCn1c(-c2ccccc2Cl)nn(CC(=O)Nc2ccc(OC)cc2)c1=S |  | 2.24 µM (active)
14 | Cc1occc1C(=O)NNC(=O)Cc1ccccc1 | -8.8% | 
15 | C[C@](O)(C(=O)Nc1ccc(S(=O)(=O)c2ccccc2)cc1)C(F)(F)F | -10.9% | 
16 | COc1ccccc1CCn1c(=O)c(-c2ccccc2)nc2cncnc21 |  | 5.01 µM (active)
17 | N#C/C(=C\c1ccccc1)c1nc2ncccc2[nH]1 |  | 5.01 µM (active)
18 | Cc1ccc(N2CCN(CCC(=O)O)CC2)cc1 | 10.3% [at 11.4 µM] | 
19 | COc1ccccc1CNc1ccnc(-c2ccccc2OC)n1 | -5.44% [at 2.29 µM] | 
20 | Cc1cnc(CNc2ncncc2-c2ccccc2C(F)(F)F)cn1 | 1.53% [at 2.29 µM] | 
21 | c1cncc(CNc2ncnc3ccc(-c4ccoc4)cc23)c1 | 0.357% [at 2.29 µM] | 
22 | Clc1ccccc1CSc1nnc(-c2ccncc2)o1 |  | 0.447 µM (active)
23 | C[N+]1(CCC(=O)c2ccco2)CC2CCC(CC2)C1 (configuration not stated) | 6.14% [at 11.4 µM] | 
24 | CC(=O)OC[C@@H]1O[C@@H](O/N=C2/C[C@@H](O)[C@@H](O)[C@@H]3[C@@H]4C(=O)N(C[C@@H]5CCCO5)C(=O)[C@H]4CC[C@@H]23)[C@H](OC(C)=O)[C@H](OC(C)=O)[C@@H]1OC(C)=O | -5.55% [at 11.4 µM] | 

Row | SMILES | activity, negative = inhibition | AC50
25 | Cc1nc2ccccc2nc1-c1ccc(N=[N+]([O-])c2ccc(-c3nc4ccccc4nc3C)cc2)cc1 | -2.63% [at 11.4 µM] | 
26 | O=C(Nc1ccccc1N1CCOCC1)c1cnccn1 |  | 2 µM (active)
27 | Brc1ccc(-c2nnc(-c3cccc(Br)c3)o2)cc1 | -6.6% | 
28 | CCOC(=O)N/N=C/c1ccccc1F | -7.31% | 
29 | Clc1ccc(-c2csc(N3CCC(c4ccccc4)C3)n2)cc1 (configuration not stated) |  | 14.1 µM (active)
30 | CN1CCN(CCc2ccc(Cl)c(Cl)c2)CC1 | -18.2% | 
31 | c1nc(NC2CCNCC2)c2cc(-c3ccc4c(c3)OCO4)ccc2n1 | 28.6% [at 2.29 µM] | 
32 | C[C@]12CC[C@H]3c4ccc(O)cc4CC[C@@H]3[C@H]1CC[C@@H]2OC(=O)CCC1CCCC1 | 17.9% [at 11.4 µM] | 
33 | N[C@@H](C(=O)O)c1ccc(C(=O)O)c(O)c1 | -29% | 
34 | CCCCN(CC)Cc1ccc(CNC(=O)Nc2ccc(OC)cc2OC)o1 | -24.1% | 
35 | CN(C)C(N)=NCCC[C@H](N)C(=O)O | -9.88% | 
36 | C=CC(C)(C)c1[nH]c2ccccc2c1C1=C(O)C(=O)C(c2c[nH]c3c(CC=C(C)C)cccc23)=C(O)C1=O |  | 7.94 µM (active)
37 | c1csc(CNCCCN2CCOCC2)c1 | -17% | 
38 | CN(CCO)c1nc(N)c2c(N)nc3c(c2c1C#N)CC(=O)N3C1CCCC1 |  | 1.41 µM (active)
39 | Cc1n[nH]c(C)c1S(=O)(=O)N1CCC(C(=O)O)CC1 | -2.96% | 
40 | CN(C/C=C\c1ccccc1)Cc1cccc2ccccc12 | -24.2% [at 25.6 µM] | 
41 | COc1ccc(NC(=O)CSc2nc3ccccc3c(=O)n2CCC(=O)N2CCCCC2)cc1 |  | 3.98 µM (active)
42 | O=C(NC12CC3CC(CC(C3)C1)C2)C12CC3CC(C1)CC(n1cnc(Cl)n1)(C3)C2 |  | 12.6 µM (active)
43 | CN1CCN(c2ccc([N+](=O)[O-])cc2C(=O)N2CCOCC2)CC1 | 14.2% | 
44 | O=C(NC(NC(=S)Nc1cc(Cl)ccc1Cl)C(Cl)(Cl)Cl)c1ccco1 (configuration not stated) |  | 0.0447 µM (active)
45 | COC(=O)C/C=C\[C@@H](C)[C@@H]1C=C[C@H](OC(C)=O)[C@H](COC(C)=O)O1 | 14.8% [at 11.4 µM] | 
46 | C[C@H](O/N=C1/[C@H]2O[C@@H]2[C@@H](O)[C@H]2[C@H]1CCn1c(=O)n(-c3ccccc3)c(=O)n12)c1cn([C@H](CO)Cc2ccccc2)nn1 | -5.06% [at 11.4 µM] and -0.376% [at 11.4 µM] | 
47 | CC(=O)OC1COC(N2CCc3cc([N+](=O)[O-])ccc32)C(OC(C)=O)C1OC(C)=O (configuration not stated) |  | 0.891 µM (active)
